# Experimental data from PubChem BioAssay (EPA / NIEHS).
# Activity calls are given as the source filed them. The calls were made as follows: active = hit-call score of the fitted dose curve at least 0.9, where 1 is the maximum; inconclusive = response in the unintended direction; inactive = score below 0.9.
# Assay: IUF_NPC2-5_cytotoxicity_120hr: Cytotoxicity Assessment at 120 hours in the Leibniz Research Institute for Environmental Medicine (IUF) Neural Progenitor Cell Migration and Differentiation Assay (NPC2-5) (AID 2284307);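 as to AC50: LDH released into supernatant as membrane damage marker via resorufin fluorescence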
# Procedure: IUF_NPC2-5 is a cell-based, multiplexed assay that uses hNPC, a human primary neural progenitor cells, with measurements taken at 72 or 120 hours after chemical dosing in a 96-well plate. Human neural progenitor cells (hNPC) are generated from human fetal brain cortex at gestational week (GW) 16-19. In the neural progenitor cell migration and differentiation assay (NPC2-5), hNPCs grown as spheres are plated on an extracellular matrix and migrate and differentiate out of the sphere core. The processes radial glia migration, neuronal and oligodendrocyte migration as well as neuronal differentiation, neuronal morphology and oligodendrocyte differentiation are studied using automated phase contrast imaging and automated fluorescence imaging in combination with high content image analysis. In parallel, the cell viability is assessed using an alamar blue viability assay and the cytotoxicity using a lactate dehydrogenase dependent membrane integrity assay.IUF_NPC2-5_cytotoxicity_120hr is one of 12 assay components measured from the IUF_NPC2-5 assay. It is designed to measure cytotoxicity at 120hr due to loss of membrane integrity. LDH measurements are performed from medium supernatants of each well and are based on the reduction of resazurin to resorufin measured as fluorescence signal (relative fluorescence unit) in a multiplate reader. Data from the IUF_NPC2-5_cytotoxicity_120hr component was analyzed at the endpoint IUF_NPC2-5_cytotoxicity_120hr in the positive analysis fitting direction relative to the dynamic range and baseline of activity. Using a type of viability reporter, gain-of-signal activity can be used to understand cytotoxicity effects.
# Culture protocol: After the cell expansion period the cells are cultured for up to four weeks in which they are passaged every week as described in 3.6. Between one to three days after passaging spheres at a size of 0.3 mm are picked for the test method. For the assessment of neural progenitor cell migration and differentiation, the spheres are plated on poly-D-lysine/laminin coated 96-well flat bottom plates in differentiation medium (N2) to initiate migration and differentiation. Thereby one 0.3 mm big sphere is plated in the middle of a well. The differentiation medium consists of DMEM and Ham's F12 at a ratio of 3 to 1 supplemented with 1% N2 and 1% penicillin and streptomycin. Within 5 days NPCs radially migrate out of the sphere core and differentiate into radial glia cells (nestin positive), neurons (TUBB3 positive), oligodendrocytes (O4 positive) and astrocytes (GFAP positive). Cultivation during the test method is performed at 37C and 5% CO2 at a ph of 7.2-7.6.Exposure: 0.3 mm big hNPC are plated in the already prepared test conditions. Exposure starts at day 0 of differentiation and is continued over five days of differentiation until the experiment is terminated. Cells are fed with fresh medium at day 3 of differentiation. Therefore, half of the test condition solution (e.g. solvent control or compound dilution) is replaced by freshly prepared test condition solution.Test Method: Migration distance and cytotoxicity is determined after 72 hours based on brightfield images of each well. The assay is terminated by the assessment of cell viability and cytotoxicity as well as cell fixation after 120 h. Immunocytochemistry is performed for Hoechst positive nuclei, TUBB3 positive neurons and O4 positive oligodendrocytes. On the ICC images, migration after 120 hours, neuronal and oligodendrocyte number, neuronal morphology and neuron/oligodendrocyte specific migration is assessed. immunocytochemical staining (ICC) generates an image for each sphere. The plates are scanned using an automated high content imaging device and all nuclei and their positions are determined automatically based on their intensity and size. Images are imported to the Omnisphero software to run the image analysis that measures the following endpoints. […]
Compound,outcome,AC50
F,inactive,
CN(C)CCCn1cc(C2=C(c3c[nH]c4ccccc34)C(=O)NC2=O)c2ccccc21,,8.39 µM (active)
CCCCCC(C)(CC)C(=O)NC (stereo not given),inactive,
CC(C)O,inactive,
C[C@@H]1CCO[C@H]2Cn3cc(C(=O)NCc4ccc(F)cc4F)c(=O)c(O)c3C(=O)N12,inactive,
Cc1[nH]n(C)c(=O)c1C(=O)c1ccc(C(F)(F)F)cc1S(C)(=O)=O,inactive,
O=C1CC2(CCCC2)CC(=O)N1CCCCN1CCN(c2ncccn2)CC1,inactive,
CCCCOCCOP(=O)(O)OCCOCCCC,inactive,
BrC1CC(Br)CC(Br)CC(Br)CC(Br)CC(Br)C1 (stereo not given),,4.52 µM (active)
CC(=O)N[C@@H](CC(=O)O)C(=O)O,inactive,
CC(C)c1nn(C(=O)NC(C)(C)C)c(=O)n1N,inactive,
CCCCCC=C(C)C(CC)CCO (stereo not given),inactive,
CCc1ccccc1,inactive,
C[C@@H]1CC[C@@H](C(C)(C)O)[C@H](O)C1,inactive,
CC(CNC(=S)[S-])NC(=S)[S-].[Zn+2] (stereo not given),,9.92 µM (active)
